Compounds without any hit were thinned out: in the full panel of roughly 79,000, 15% have a hit. Unmarked numbers belong to inactive results. Activity calls are given as the source filed them. Cut-off read from the data, not from the text of the source: active = growth inhibition above about 70%; inactive = the rest.
Assays:
[1] = NCI Yeast Anticancer Drug Screen. Data for the rad50 strain (AID 155);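 note: 0% = growth of vehicle-only cultures of the same strain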; conditions: S. cerevisiae rad50 strain growth inhibition, hits give high values; at 50.0 µM unless noted
Procedure, shortened: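 Compounds were tested on a yeast strain with an engineered DNA damage repair alteration; the reported value is growth inhibition normalised to vehicle treatment.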

[2] = NCI Yeast Anticancer Drug Screen. Data for the mec2-1 strain (AID 157); conditions: S. cerevisiae mec2-1 strain, hits give high values; at 50.0 µM unless noted
Procedure, shortened: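 Readout is yeast growth inhibition, normalised to vehicle-treated controls, in the mec2-1 strain exposed to compound.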

[3] = NCI Yeast Anticancer Drug Screen. Data for the sgs1 mgt1 strain (AID 161);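 note: 0% = growth of cultures given vehicle only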; conditions: S. cerevisiae sgs1 mgt1 strain, hits give high values; at 50.0 µM unless noted
Procedure, shortened: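 Yeast cells carrying a defined DNA-repair defect were exposed to test compounds. Growth inhibition was measured relative to vehicle-treated controls.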

[4] = NCI Yeast Anticancer Drug Screen. Data for the cln2 rad14 strain (AID 165);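 note: 0% = growth equal to vehicle treated cultures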; conditions: S. cerevisiae cln2 rad14 strain, hits give high values; at 50.0 µM unless noted
Procedure, shortened: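 Relative to vehicle controls, growth inhibition of compound-treated cln2 rad14 yeast was recorded.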

[5] = NCI Yeast Anticancer Drug Screen. Data for the bub3 strain (AID 167); conditions: S. cerevisiae bub3 mutant strain, hits give high values; at 50.0 µM unless noted
Procedure, shortened: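 Growth of a checkpoint-deficient yeast mutant is measured after compound exposure. Values represent inhibition relative to vehicle.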

[6] = NCI Yeast Anticancer Drug Screen. Data for the mlh1 rad18 strain (AID 175); conditions: S. cerevisiae mlh1 rad18 strain growth inhibition, hits give high values; at 50.0 µM unless noted
Procedure, shortened: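 Test agents were incubated with a yeast strain of defined genotype (DNA damage repair defect). Inhibition of growth was derived by comparison with vehicle-exposed cultures.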

| SMILES | growth inhibition [1] | growth inhibition [2] | growth inhibition [3] [%] | growth inhibition [4] [%] | growth inhibition [5] [%] | growth inhibition [6] |
| --- | --- | --- | --- | --- | --- | --- |
| CC(=O)Nc1cccc(N=Cc2ccc(N(CCOS(C)(=O)=O)CCOS(C)(=O)=O)cc2C)c1 | 73.8% (active) | 70.5% (active) | 40.4 | 22.9 | 13.8 | 93.2% (active) |
| CN(C)C(=O)Sc1ccc(C(C)(C)C)cc1 | 8.3% | -8.1% | -15.7 | -41.5 | -1.65 | -28.2% |
| CCn1c(=O)n(Cc2ccccc2)c(=O)c2ccccc21 | 19.6% | 8.95% | 24.8 | 10.8 | -4.7 | 30.3% |
